This excerpt belongs to a sample that is enriched for hits.
aSyn UTR act – Activators via SNCA 5'UTR binding, MLPCN; alpha-synuclein 5'UTR reporter, activators screen; 7.1% of 300,000 active; AID 1814; activity score, % (tested at 7.5 µM), hits read low; in the data active = activity score below about -60%
Large screens that a line does not name were inactive.

Cc1ccc(C(=O)CC(=O)c2cc(Cl)ccc2O)cc1	aSyn UTR act -151.4
Oc1ccc(Br)cc1C1Nc2ccccc2S1 (configuration not stated)	aSyn UTR act -84
COc1ccnc(CSC(N)=Nc2ccc(F)cc2)c1	aSyn UTR act -111.4
S=C(Nc1ccc2c(c1)OCO2)Nc1ccccc1Cl	aSyn UTR act -85
O=C(O)C(=O)/C(=C\c1ccccc1)c1ccc2ccccc2n1	aSyn UTR act -90
Clc1ccc(-n2ncc3c(NCc4cccnc4)ncnc32)cc1Cl	aSyn UTR act -87
COc1ccc(/C=N/Nc2ncccc2[N+](=O)[O-])c(OC)c1	aSyn UTR act -122
CCOC(=O)C(=Cc1ccc(-c2ccsc2C(=O)OC)o1)C(=O)OCC	aSyn UTR act -87.9
C/C(=N\Nc1ncc(Cl)cc1Cl)c1ccc2c(c1)OCO2	aSyn UTR act -79
CCc1ccc(NC(=O)C(=O)NCC2CCCO2)cc1 (configuration not stated)	aSyn UTR act -137
COc1ccc(-c2nc3cc(NC(=S)NC(=O)Cc4ccccc4)ccc3o2)cc1	aSyn UTR act -143.2
Cc1[nH]c(=O)c(C(=O)/C=C/c2ccccc2F)c2c1CCCC2	aSyn UTR act -364
CC1CN(C(=O)/C=C/c2ccc([N+](=O)[O-])s2)CC(C)O1 (configuration not stated)	aSyn UTR act -82
CC1=CC(C)(C)N(C(=O)CNC2CCCC2)c2cc(C)ccc21	aSyn UTR act -107
Cc1cc(C)n2cc(-c3ccc(Cl)cc3)c(C(=O)O)c2n1	aSyn UTR act -98.6
S=C(c1ccc(-c2ccccc2)cc1)N1CCOCC1	none
O=C(O)C(C(=O)/C=C/c1ccco1)=C1SCCS1	aSyn UTR act -69
C/C(=N\Nc1cc(C)nc(-c2ccccc2O)n1)c1ccccc1	aSyn UTR act -65
COc1ccc2c(c1OC)C(=O)OC2Nc1nc(-c2ccc(-c3ccccc3)cc2)cs1 (configuration not stated)	aSyn UTR act -233.4
COC(=O)c1cccc(C(=O)Nc2ccc(C)cc2Br)n1	aSyn UTR act -155.2
CCn1c(CCc2ccccc2)nc2ccccc21	aSyn UTR act -76
CC1(C)CCC(=O)N2CC[C@H]3C[C@H](OC(=O)Nc4ccc5c(c4)OCO5)C[C@@H]1[C@H]32	aSyn UTR act -105
O=C(OC(c1ccccc1)c1nccc2ccccc12)c1cccc([N+](=O)[O-])c1 (configuration not stated)	aSyn UTR act -79
O=C(Nc1nc2nccc(-c3ccccc3)n2n1)c1ccccc1	aSyn UTR act -83
Cc1cc(N2CCOCC2)nc2ccc(NC(=O)CCC(=O)N3CCN(c4ccc(F)cc4)CC3)cc12	aSyn UTR act -72.1
O=[N+]([O-])c1ccccc1N/N=C\c1ccccc1F	aSyn UTR act -165
Cn1cc(C(=O)N/N=C/c2ccc3c(c2)OCO3)c2ccccc21	aSyn UTR act -275.8
Cc1cc(NC(=O)Cc2ccsc2)ccc1Br	aSyn UTR act -112
Cc1ccc(OCc2nc(-c3cccnc3)no2)cc1C	aSyn UTR act -124.9
COC(=O)c1ccc(COc2ccccc2/C=N/NS(=O)(=O)c2ccc(C)cc2)cc1	aSyn UTR act -69.4
CCN(CC)C(=O)c1ccc2c(c1[N+](=O)[O-])C(=O)c1ccccc1C2=O	aSyn UTR act -93
CC(C)Oc1ccc(C(=O)NC2CCCCC2)cc1	aSyn UTR act -91
CC[n+]1c(/C=C2\Sc3ccccc3N2C)ccc2cccc(C)c21	none
Fc1ccc(NC(=S)NN=C2CCCCCC2)cc1	aSyn UTR act -74.9
Cc1cccc(-c2noc(Cc3ccc(Cl)cc3)n2)c1	aSyn UTR act -98
Fc1ccc(/C=N/NC(=S)Nc2cccnc2)cc1F	aSyn UTR act -86
OCCNC(=S)Nc1ccc2c(c1)OCCO2	aSyn UTR act -91
CC(=O)c1ccc(Nc2c3c(nc4ccccc24)CCCC3)cc1	aSyn UTR act -195
CCC(C)NC(=O)Cn1c(COc2ccc(Cl)cc2Cl)nc2ccccc21 (configuration not stated)	aSyn UTR act -122
COc1ccc(C(=O)CCc2ccccc2)cc1	aSyn UTR act -111
O=C(Nc1ccc(Nc2ccccc2)cc1)c1ccc(Br)o1	aSyn UTR act -128
C=CCn1c(C)cc(C2=NNC(=NC(C)(C)C)SC2)c1C	none
COc1ccc(NC(=O)Nc2ccccc2SC)cc1	aSyn UTR act -113
Nc1nn(-c2ccccc2)c(N)c1N=Nc1ccccc1	aSyn UTR act -105.6
CCOc1ccc2nc(NC(=O)CSc3nnc(-c4ccncc4)n3CC3CCCO3)sc2c1 (configuration not stated)	aSyn UTR act -75.6
COc1ccc(Cc2nc3ccc(C(=O)NCc4cc(C)no4)cc3o2)cc1	aSyn UTR act -104
c1ccc(CNc2ncnc3c2cnn3-c2ccccc2)cc1	aSyn UTR act -256
c1ccc(Oc2cc(-c3ccccc3)ncn2)cc1	aSyn UTR act -123.9
COc1ccc(C=Nc2cccc3c(=O)[nH][nH]c(=O)c23)c2ccccc12	aSyn UTR act -67.4
Cc1cccn2c1nc(=S)n2C(=O)c1ccco1	aSyn UTR act -265

High-throughput results from PubChem.
